According to PubChem BioAssay (Tox21):
Results filed as inconclusive are left out. A call without a number means that no potency is given here. The source made the active and inactive calls. Unless noted, the call rests on the fitted dose curve; in most records, active means well fitted activation curve with a large enough effect; inconclusive means small, poorly fitted or top-dose-only effect; inactive means flat fitted curve, though single readings scatter. Positions of bridges follow the written chain, without caps; N, C: chain ends. Non-standard residues stand in square brackets, D forms with d. Residues, ends and D or L forms follow the SMILES beside them. *: point of attachment. X2 = CC[C@H](C)CCCCC(=O)*; Orn = NCCC[C@H](N)C(=O)O; Dab = NCC[C@H](N)C(=O)O; Mpa = O=C(O)CCS

Molecular target: Peroxisome proliferator-activated receptor gamma (Homo sapiens) (UniProt P37231)
Sequence (P37231 whole entry, looked up): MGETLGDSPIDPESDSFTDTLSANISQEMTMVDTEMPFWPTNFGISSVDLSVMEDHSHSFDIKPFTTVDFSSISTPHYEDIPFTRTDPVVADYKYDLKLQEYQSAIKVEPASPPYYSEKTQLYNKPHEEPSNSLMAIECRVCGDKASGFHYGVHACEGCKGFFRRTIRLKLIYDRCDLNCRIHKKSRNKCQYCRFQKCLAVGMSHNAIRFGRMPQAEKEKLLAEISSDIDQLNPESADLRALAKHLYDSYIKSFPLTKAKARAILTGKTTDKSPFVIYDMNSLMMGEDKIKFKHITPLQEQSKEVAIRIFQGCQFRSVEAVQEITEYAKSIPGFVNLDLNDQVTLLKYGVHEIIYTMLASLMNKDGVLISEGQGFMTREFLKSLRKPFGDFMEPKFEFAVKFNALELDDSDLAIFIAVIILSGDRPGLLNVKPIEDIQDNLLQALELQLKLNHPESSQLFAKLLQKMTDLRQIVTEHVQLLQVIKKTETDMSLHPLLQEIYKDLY
Assay: qHTS assay to identify small molecule agonists of the peroxisome proliferator-activated receptor gamma (PPARg) signaling pathway (AID 743094; active means well fitted activation curve with a large enough effect in the signal ratio in the repeat runs, not every such curve was filed as active; the % refers to the signal ratio)
Conditions: HEK293H PPARg-UAS-bla, beta-lactamase FRET ratio, 17 h; series mostly up to 57 µM
Summary of the method: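 GeneBLAzer PPARg UAS-bla HEK293H cells carrying a stably integrated beta-lactamase reporter were pre-incubated 5 h at 37C, then exposed to compounds in DMSO for 17 h at 37C; LiveBLAzer B/G FRET substrate was added for 1 h at room temperature and fluorescence read.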
In the case of `NCCC(=O)[N-][C@@H](Cc1cnc[nH]1)C(=O)O.[Zn]`, the Potency is reported as “inactive”. With `CNc1cc(OC)c(C(=O)N[C@H]2CCN(Cc3ccccc3)[C@H]2C)cc1Cl` the Potency was “inactive”. For `C#CCOc1ccc2c(C)cc(=O)oc2c1`, the Potency was “inactive”. For `OC[C@H]1O[C@@H](n2cnc3c2NC=NC[C@H]3O)C[C@@H]1O`, the Potency was “inactive”. In the case of `CCCC(=O)Nc1c(I)cc(I)c(CC(CC)C(=O)O)c1I` (stereo not given), the Potency is reported as “inactive”. With `O=P(O)(O)OC(CO)CO` the Potency was “inactive”. In the case of `CCCCCCCCCCCCCCCC(=O)O[C@@H]1[C@@H](O)[C@@H](O)[C@@H]([C@H](NC(=O)[C@@H]2C[C@@H](CCC)CN2C)[C@H](C)Cl)O[C@@H]1SC`, the Potency is reported as “inactive”. In the case of `CC(=O)O[C@H]1C[C@@]2(C)[C@@H](C[C@@H](O)[C@H]3[C@@]4(C)CC[C@@H](O)[C@@H](C)[C@@H]4CC[C@@]32C)/C1=C(\CCC=C(C)C)C(=O)O`, the Potency is reported as “inactive”. For `C[C@H](CSC(=O)c1ccccc1)C(=O)N1C[C@@H](Sc2ccccc2)C[C@H]1C(=O)O`, the Potency was “inactive”. For `O=S(O)CNc1ccc(S(=O)(=O)c2ccc(NCS(=O)O)cc2)cc1`, the Potency was “inactive”. In the case of `CC(=O)O[C@H]1C[C@@H]2CC[C@@H]3[C@H](CC[C@@]4(C)[C@H]3C[C@H](N3CC[N+](C)(C)CC3)[C@@H]4OC(C)=O)[C@@]2(C)C[C@@H]1N1CC[N+](C)(C)CC1`, the Potency is reported as “inactive”. For `O=C1O[C@H]2[C@H](O)[C@@H]1OC(O)[C@H]2O` (stereo not given in full), the Potency was “inactive”. In the case of `CC(=O)Nc1ccc(NC(=S)NC(=O)c2ccc(C(C)(C)C)cc2)cc1`, the Potency is reported as “inactive”. For `CCSc1ccc2c(c1)N(CCCN1CCN(C)CC1)c1ccccc1S2`, the Potency was “inactive”. For `CC[C@H]1OC(=O)[C@H](C)[C@@H](O[C@H]2C[C@@](C)(OC)[C@@H](O)[C@H](C)O2)[C@H](C)[C@@H](O[C@@H]2O[C@H](C)C[C@H](N(C)C)[C@H]2O)[C@](C)(O)C[C@@H](C)[C@@H]2N[C@@H](COCCOC)O[C@@H]([C@H]2C)[C@]1(C)O`, the Potency was “inactive”. For `Cn1c(=O)c2c(ncn2CCOC(=O)C(C)(C)Oc2ccc(Cl)cc2)n(C)c1=O`, the Potency was “inactive”. For `O=C(O)c1ccc(OCCn2ccnc2)cc1`, the Potency was “inactive”. With `CO[C@@H]1[C@@H](O[C@@H]2O[C@H](C)[C@@H](O[C@H]3C[C@@](C)(O)[C@@H](OC(=O)CC(C)C)[C@H](C)O3)[C@H](N(C)C)[C@H]2O)[C@@H](CC=O)C[C@@H](C)[C@@H](O)/C=C/C=C/C[C@@H](C)OC(=O)C[C@H]1O` the Potency was “inactive”. With `CCN(CC)CCOc1ccc2nc(N(C)C)sc2c1` the Potency was “inactive”. In the case of `COCC1=C(C(=O)OC(C)OC(=O)OC(C)C)N2C(=O)[C@@H](NC(=O)/C(=N\OC)c3csc(N)n3)[C@H]2SC1` (stereo not given in full), the Potency is reported as “inactive”. In the case of `Cc1cccc(C)c1Nc1ncccc1C(=O)O`, the Potency is reported as “inactive”. In the case of `CC1=C(/C=C/C(C)=C/C=C/C(C)=C/C=C/C=C(C)/C=C/C=C(C)/C=C/C2=C(C)C(=O)CCC2(C)C)C(C)(C)CCC1=O`, the Potency is reported as “inactive”. In the case of `O=C1C(=O)c2ncccc2-c2cccnc21`, the Potency is reported as “inactive”. With `CC[C@H](C)CCCCC(=O)N[C@@H](CCN)C(=O)N[C@H](C(=O)N[C@@H](CCN)C(=O)N[C@H]1CCNC(=O)[C@H]([C@@H](C)O)NC(=O)[C@H](CCN)NC(=O)[C@H](CCN)NC(=O)[C@H](CC(C)C)NC(=O)[C@@H](CC(C)C)NC(=O)[C@H](CCN)NC1=O)[C@@H](C)O` (X2-[Dab]T[Dab][Dab][Dab][dL]L[Dab][Dab]T; lactam 4-C) the Potency was “inactive”. In the case of `O=C(NCCNCC(O)COc1ccc(O)cc1)N1CCOCC1` (stereo not given), the Potency is reported as “inactive”. In the case of `CCOc1ccc(C[C@H]2NC(=O)CCSSC[C@@H](C(=O)N3CCC[C@H]3C(=O)N[C@@H](CCCN)C(=O)NCC(N)=O)NC(=O)[C@H](CC(N)=O)NC(=O)[C@H]([C@@H](C)O)NC(=O)[C@H]([C@@H](C)CC)NC2=O)cc1` ([Mpa][dY](Et)ITNCP[Orn]G-NH2; disulfide 1-6), the Potency is reported as “inactive”. In the case of `CCCCCCCCCCCCCCCCCC(=O)OCC(C)O` (stereo not given), the Potency is reported as “inactive”. For `CC(NNC(=O)c1ccccc1)c1ccccc1` (stereo not given), the Potency was “inactive”. For `CC(=O)O[C@H]1C(=O)[C@@]2(C)[C@H]([C@H](OC(=O)c3ccccc3)[C@]3(O)C[C@H](OC(=O)[C@H](O)[C@@H](NC(=O)c4ccccc4)c4ccccc4)C(C)=C1C3(C)C)[C@]1(OC(C)=O)CO[C@@H]1C[C@@H]2O`, the Potency was “inactive”. With `CN(C(=O)CO)c1c(I)c(C(=O)NCC(O)CO)c(I)c(C(=O)NCC(O)CO)c1I` (stereo not given) the Potency was “inactive”. In the case of `CC(C(=O)O)c1ccc(N2Cc3ccccc3C2=O)cc1` (stereo not given), the Potency is reported as “inactive”.

Tested on: not listed separately
Assay: qHTS assay to identify small molecule phospholipidosis (PLD) inducers (AID 1259344)
Conditions: HepG2 phospholipidosis, LipidTOX Red imaging, 24 h; series mostly up to 38.3 µM
Summary of the method: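 Phospholipidosis is scored by imaging LipidTOX-stained pits in HepG2 cells exposed to compound for 24 h at 37 C; pit counts and integrated intensities per well and per cell serve as outputs.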
For `O=C(O)c1cccc(/C=C2/C[C@@H]3[C@@H](/C=C/[C@@H](O)C4CCCCC4)[C@H](O)C[C@@H]3O2)c1`, the Potency was “inactive”. With `CC1(C)S[C@@H]2[C@H](NC(=O)[C@H](N)c3ccccc3)C(=O)N2[C@H]1C(=O)OCOC(=O)[C@@H]1N2C(=O)C[C@H]2S(=O)(=O)C1(C)C` the Potency was “inactive”. With `NCCC(=O)[N-][C@@H](Cc1cnc[nH]1)C(=O)O.[Zn]` the Potency was “inactive”. In the case of `CNc1cc(OC)c(C(=O)N[C@H]2CCN(Cc3ccccc3)[C@H]2C)cc1Cl`, the Potency is reported as “inactive”. For `C#CCOc1ccc2c(C)cc(=O)oc2c1`, the Potency was “inactive”. In the case of `OC[C@H]1O[C@@H](n2cnc3c2NC=NC[C@H]3O)C[C@@H]1O`, the Potency is reported as “inactive”. In the case of `CCCC(=O)Nc1c(I)cc(I)c(CC(CC)C(=O)O)c1I` (stereo not given), the Potency is reported as “inactive”. For `O=P(O)(O)OC(CO)CO`, the Potency was “inactive”. With `CCCCCCCCCCCCCCCC(=O)O[C@@H]1[C@@H](O)[C@@H](O)[C@@H]([C@H](NC(=O)[C@@H]2C[C@@H](CCC)CN2C)[C@H](C)Cl)O[C@@H]1SC` the Potency was “inactive”. With `CC(=O)O[C@H]1C[C@@]2(C)[C@@H](C[C@@H](O)[C@H]3[C@@]4(C)CC[C@@H](O)[C@@H](C)[C@@H]4CC[C@@]32C)/C1=C(\CCC=C(C)C)C(=O)O` the Potency was “inactive”. In the case of `CC1=C[C@H](O)CC(C)(C)[C@H]1/C=C/C(C)=C/C=C/C(C)=C/C=C/C=C(C)/C=C/C=C(C)/C=C/C1=C(C)C[C@@H](O)CC1(C)C`, the Potency is reported as “inactive”. With `C[C@H](CSC(=O)c1ccccc1)C(=O)N1C[C@@H](Sc2ccccc2)C[C@H]1C(=O)O` the Potency was “inactive”. In the case of `O=S(O)CNc1ccc(S(=O)(=O)c2ccc(NCS(=O)O)cc2)cc1`, the Potency is reported as “inactive”. For `CC(=O)O[C@H]1C[C@@H]2CC[C@@H]3[C@H](CC[C@@]4(C)[C@H]3C[C@H](N3CC[N+](C)(C)CC3)[C@@H]4OC(C)=O)[C@@]2(C)C[C@@H]1N1CC[N+](C)(C)CC1`, the Potency was “inactive”. In the case of `O=C1O[C@H]2[C@H](O)[C@@H]1OC(O)[C@H]2O` (stereo not given in full), the Potency is reported as “inactive”. With `CC(=O)Nc1ccc(NC(=S)NC(=O)c2ccc(C(C)(C)C)cc2)cc1` the Potency was “inactive”. In the case of `CCSc1ccc2c(c1)N(CCCN1CCN(C)CC1)c1ccccc1S2`, the Potency is reported as “inactive”. In the case of `CC[C@H]1OC(=O)[C@H](C)[C@@H](O[C@H]2C[C@@](C)(OC)[C@@H](O)[C@H](C)O2)[C@H](C)[C@@H](O[C@@H]2O[C@H](C)C[C@H](N(C)C)[C@H]2O)[C@](C)(O)C[C@@H](C)[C@@H]2N[C@@H](COCCOC)O[C@@H]([C@H]2C)[C@]1(C)O`, the Potency is reported as “inactive”. In the case of `Cn1c(=O)c2c(ncn2CCOC(=O)C(C)(C)Oc2ccc(Cl)cc2)n(C)c1=O`, the Potency is reported as “inactive”. For `O=C(O)c1ccc(OCCn2ccnc2)cc1`, the Potency was “inactive”. In the case of `CC1=C(/C=C/C(C)=C/C=C/C(C)=C/C=C/C=C(C)/C=C/C=C(C)/C=C/C2=C(C)C[C@@H](O)CC2(C)C)C(C)(C)C[C@H](O)C1`, the Potency is reported as “inactive”. In the case of `CO[C@@H]1[C@@H](O[C@@H]2O[C@H](C)[C@@H](O[C@H]3C[C@@](C)(O)[C@@H](OC(=O)CC(C)C)[C@H](C)O3)[C@H](N(C)C)[C@H]2O)[C@@H](CC=O)C[C@@H](C)[C@@H](O)/C=C/C=C/C[C@@H](C)OC(=O)C[C@H]1O`, the Potency is reported as “inactive”. In the case of `CCN(CC)CCOc1ccc2nc(N(C)C)sc2c1`, the Potency is reported as “inactive”. In the case of `COc1cc([C@@H]2c3cc4c(cc3C(O[C@@H]3O[C@@H]5COC(c6cccs6)O[C@H]5[C@H](O)[C@H]3O)C3COC(=O)[C@@H]32)OCO4)cc(OC)c1O` (stereo not given in full), the Potency is reported as “inactive”. In the case of `COCC1=C(C(=O)OC(C)OC(=O)OC(C)C)N2C(=O)[C@@H](NC(=O)/C(=N\OC)c3csc(N)n3)[C@H]2SC1` (stereo not given in full), the Potency is reported as “inactive”. With `Cc1cccc(C)c1Nc1ncccc1C(=O)O` the Potency was “inactive”. For `CC1=C(/C=C/C(C)=C/C=C/C(C)=C/C=C/C=C(C)/C=C/C=C(C)/C=C/C2=C(C)C(=O)CCC2(C)C)C(C)(C)CCC1=O`, the Potency was “inactive”. With `CCC(=O)O[C@]1(C(=O)CCl)[C@@H](C)C[C@H]2[C@@H]3C[C@H](F)C4=CC(=O)C=C[C@]4(C)[C@@]3(F)[C@@H](O)C[C@@]21C` the Potency was “inactive”. In the case of `O=C1C(=O)c2ncccc2-c2cccnc21`, the Potency is reported as “inactive”. For `CC[C@H](C)CCCCC(=O)N[C@@H](CCN)C(=O)N[C@H](C(=O)N[C@@H](CCN)C(=O)N[C@H]1CCNC(=O)[C@H]([C@@H](C)O)NC(=O)[C@H](CCN)NC(=O)[C@H](CCN)NC(=O)[C@H](CC(C)C)NC(=O)[C@@H](CC(C)C)NC(=O)[C@H](CCN)NC1=O)[C@@H](C)O` (X2-[Dab]T[Dab][Dab][Dab][dL]L[Dab][Dab]T; lactam 4-C), the Potency was “inactive”. In the case of `O=C(NCCNCC(O)COc1ccc(O)cc1)N1CCOCC1` (stereo not given), the Potency is reported as “inactive”. For `CCOc1ccc(C[C@H]2NC(=O)CCSSC[C@@H](C(=O)N3CCC[C@H]3C(=O)N[C@@H](CCCN)C(=O)NCC(N)=O)NC(=O)[C@H](CC(N)=O)NC(=O)[C@H]([C@@H](C)O)NC(=O)[C@H]([C@@H](C)CC)NC2=O)cc1` ([Mpa][dY](Et)ITNCP[Orn]G-NH2; disulfide 1-6), the Potency was “inactive”. With `CC(C)CN(C[C@@H](O)[C@H](Cc1ccccc1)NC(=O)O[C@H]1CO[C@H]2OCC[C@H]21)S(=O)(=O)c1ccc(N)cc1` the Potency was “inactive”. For `CCCCCCCCCCCCCCCCCC(=O)OCC(C)O` (stereo not given), the Potency was “inactive”.
